# RORg inh: blocks mouse ROR gamma transcriptional activity. P51450. AID 2551. Potency, µM (doses to about 53.6 µM), for the others: at the top dose activity change, negative = inhibition, most hits filed as inhibitors. Drosophila S2 Gal4-RORgamma UAS-luciferase reporter, 20 h. 5.4% of 310,000 active; note: potency is the fitted concentration of half-maximal effect; nearly all actives have a fitted effect of over 60% in size
# Target sequence (P51450 whole entry, looked up, the tested form may be a part): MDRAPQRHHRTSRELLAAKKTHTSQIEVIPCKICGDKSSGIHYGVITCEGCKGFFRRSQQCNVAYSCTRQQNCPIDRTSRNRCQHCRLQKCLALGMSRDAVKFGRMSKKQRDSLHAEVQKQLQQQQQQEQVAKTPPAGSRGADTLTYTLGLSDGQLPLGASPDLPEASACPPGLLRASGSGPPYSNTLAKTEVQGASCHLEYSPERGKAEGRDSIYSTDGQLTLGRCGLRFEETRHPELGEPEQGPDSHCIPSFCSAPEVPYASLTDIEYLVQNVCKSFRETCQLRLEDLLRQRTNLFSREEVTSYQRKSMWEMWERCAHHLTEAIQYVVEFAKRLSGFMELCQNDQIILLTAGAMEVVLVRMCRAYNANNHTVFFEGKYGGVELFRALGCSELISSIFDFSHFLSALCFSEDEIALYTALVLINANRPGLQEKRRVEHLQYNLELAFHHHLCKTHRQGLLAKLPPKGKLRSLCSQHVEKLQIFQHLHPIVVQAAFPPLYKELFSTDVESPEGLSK
#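 Luminescence from a UAS-regulated Photinus luciferase reporter in stably transfected Drosophila Schneider cells is measured; decreased signal marks ROR gamma inhibition. Fusion expression is induced by 700 uM copper sulfate for 20 hr.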
# TDP1 cell CPT: DT40-hTDP1 cell growth loss with CPT. chicken DT40 Tdp1-/-;hTDP1 cells + 20 nM CPT, ATP luminescence, 48 h. AID 686979. Potency, µM (series often up to 46.2 µM), for the others: top-dose activity change, negative = growth inhibition, actives largely listed as inhibitors. 12% of 420,000 active; note: potency is the fitted concentration of half-maximal effect; nearly all actives have a fitted effect of over 55% in size
#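 Chicken DT40 Tdp1-/- cells stably complemented with human TDP1 were seeded at 400 cells/well in medium containing 20 nM camptothecin, exposed to pin-transferred compounds, and grown at 37 °C for at least 48 hr. Viability was read as ATP luminescence.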
# TDP1 cell noCPT: qHTS for Inhibitors of human tyrosyl-DNA phosphodiesterase 1 (TDP1): qHTS in cells in absence of CPT | Potency, µM (highest dose often 46.2 µM), inactives show at the top dose activity change, negative = growth inhibition, actives largely listed as inhibitors | AID 686978, 2013 | DT40 Tdp1-/- hTDP1 cells, no CPT, ATP luminescence, 48 h | 15% of 420,000 active; note: potency is the fitted concentration of half-maximal effect; nearly all actives have a fitted effect of over 55% in size
#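 No-CPT arm: Tdp1-/-;hTDP1 DT40 cells (400/well) plus compounds, incubated ≥48 hr at 37 °C. Readout CellTiter-Glo luminescence.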
# IL1B secr inh: inflammasome signaling inhibition, IL-1 beta readout; activity change, % at 57.5 µM; 4.7% of 360,000 active; THP-1 LPS/ATP IL-1B secretion, AlphaLISA, 16 h; active compounds read low; in the data active = activity change below about -50%; inconclusive = mostly about -30% to -49%
#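 THP-1 cells pretreated 1 hr with compounds (up to 57.5 uM final), then stimulated with LPS (250 ng/mL final) plus ATP (1.25 mM final); secreted IL-1B measured by AlphaLISA after 16 hr, decreased signal indicating inhibition.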
# LDHA block: inhibitors of human lactate dehydrogenase A. activity change, % (values are at about 110 or 230 µM). purified LDHA, NADH/diaphorase-resazurin fluorescence; active compounds read low. 0.15% of 480,000 active. P00338. AID 1347041; in the data active = activity change below about -30%; inconclusive = mostly about -25% to -30%;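 note: plate controls were DMSO wells for no effect and wells without enzyme for full effect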
#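 LDH5 2 nM; NADH 0.06 mM, pyruvate 0.2 mM; 200 mM Tris pH 7.4, EDTA, Tween-20; 5 min RT. Detection: diaphorase 0.133 mg/mL + resazurin 37 µM, fluorescence ex540/em590 at 0 and 20 min; normalized to enzyme-free and DMSO wells.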
# VP16 counter: counter-screen for ROR gamma inhibitors: Gal4-VP16 reporter. AID 2546. 3.5% of 310,000 active. Drosophila S2 Gal4-VP16 UAS-luciferase, luminescence, 20 h. Potency, µM (doses to about 53.6 µM), for inactives: at the top dose activity, negative = inhibition, actives largely listed as inhibitors;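 note: Gal4-VP16 expression switched on by copper sulfate through the metallothionein promoter; potency is the fitted concentration of half-maximal effect; nearly all actives have a fitted effect of over 50% in size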
# * = called active by the depositor; ? = inconclusive; / = no result shown; [ ] = another dose, or the depositor's remark. A selection: hits, their analogues and other compounds. The true share with any hit is near 18%. Unless noted, calls come from the whole dose curve; as a rule, active = well fitted curve in the direction sought with a large enough effect; inconclusive = small, poorly fitted or top-dose-only effect, or another doubt; inactive = no such curve, though single readings can be large; an effect the other way counts as inactive or inconclusive. Unless noted, % is set by controls: 0 for no effect and ±100 for the full control effect.
SMILES,RORg inh,TDP1 cell CPT,TDP1 cell noCPT,IL1B secr inh,LDHA block,VP16 counter
NC(=O)CC(NC(=O)c1ccc(Br)cc1)c1ccc(N2CCN(c3ccccc3)CC2)c([N+](=O)[O-])c1 (configuration not stated),?,?,?,-29,-9,1%
CCOC(=O)N(NC(=O)C(O)(C(C)C)C(C)C)c1ccccc1,14%,0%,-11%,5,-9,5%
Cc1nn(C)c(C)c1CC(=O)Nc1nc(-c2ccc(F)cc2)c(C)s1,/,/,/,/,13,/
Cc1nn(-c2ccccc2)c(-c2ccccc2[N+](=O)[O-])c1C(=O)O,7%,-1%,-3%,11,-3,-14%
CCN(CC)S(=O)(=O)c1cccc(NC(=O)c2cccc(S(=O)(=O)N3CCCC3)c2)c1,/,?,16µM*,-1,-2,/
CC(NC(=O)CSCC(N)=O)c1ccc(Cl)s1 (configuration not stated),/,/,/,/,4,/
O=C(CSc1cn(Cc2cccc(F)c2)c2ccccc12)NCc1ccc(F)cc1,-18%,-7%,-6%,12,-5,-23%
CC(=O)Nc1ccc(NC(=O)c2nnn(-c3ccc4noc(-c5ccc(Cl)cc5)c4c3)c2C)cc1,/,/,/,/,10,/
Cc1ccc(Nc2nc(-c3ccc([N+](=O)[O-])cc3)nc3ccccc23)cc1,/,/,/,/,6,/
Cc1ccccc1C(=O)Nc1ccc2nc(SCC(=O)N3CCc4ccccc43)sc2c1,/,5.2µM*,3.7µM*,/,-3,/
CCc1cccc(CC)c1N(COC)C(=O)Cn1nnc2ccccc21,-11%[10 µM],-24%,?,8,-8,-1%
O=C(COc1ccc(C(=O)c2ccccc2)cc1)NCc1ccccc1CN1CCCC1,/,/,/,/,0,/
Cc1ccc(S(=O)(=O)N2CCOCC2)cc1NC(=O)CN1CCN(c2ccc(O)cc2)CC1,11%,?,26µM*,26,21,2%
CCCn1c(-c2ccc(OC)cc2)nc2ccccc21,?,2.6µM*,3.7µM*,-18,0,-16%
O=C(Cn1cnc2cc(F)ccc2c1=O)N(Cc1cccs1)c1ccc2c(c1)OCCO2,/,/,/,/,-1,/
COC(=O)c1ccc(CN2CCCC(C(=O)Nc3cccc(-n4cccn4)c3)C2)cc1 (configuration not stated),-11%,?,?,17,-1,-1%
OCCNc1nc(Nc2ccc(Br)cc2)nc2ccccc12,8%,5.8µM*,6.5µM*,-101*,-7,-17%
COc1ccc(-n2c(Cn3nnc4ccccc43)n[nH]c2=S)cc1,-40%,3%,-3%,12,-8,0%
O=S(=O)(Nc1cccc(F)c1)c1ccc2[nH]c3c(c2c1)CCCCC3,/,21µM*,?,/,-1,/
COCCOC(=O)c1c(C)oc2ccc(NS(=O)(=O)c3ccc(C)cc3)cc12,?,?,26µM*,-10,-2,5%
COc1ccccc1CC(=O)N(Cc1ccsc1)C1CC1,/,/,/,/,-24,/
CCOC(=O)c1cccnc1SCC(=O)N(CC)c1cccc(C)c1,-18%,23µM*,?,1,-4,13%
CCNC(=O)Nc1ccc2c(c1)c(=O)n(C)n2CC=C(C)C,/,-18%,-5%,12,10,/
Cc1cccc2c1NC(=O)C2(O)c1c[nH]c2ccccc12 (configuration not stated),/,/,/,/,-9,/
CCN(CCNC(=O)CCCn1nc(C)n2c(cc3sccc32)c1=O)c1ccccc1,-13%,15µM*,23µM*,-3,3,-1%
SMILES,RORg inh,TDP1 cell CPT,TDP1 cell noCPT,IL1B secr inh,LDHA block,VP16 counter
COc1ccc(C(=O)NNC(=O)c2ccccc2[N+](=O)[O-])cc1,35%,-15%,4%,1,-7,9%
CCCn1c(C)cc(C(=O)CSc2nnc(COc3ccccc3Cl)n2C)c1C,/,/,/,/,5,/
O=C(NNC1OC(CO)C(O)C(O)C1O)c1cccc(Br)c1 (configuration not stated),11µM*,-5%,13%,5,-3,11%[10 µM]
Cn1cnc2c1c(=O)n(CCCSCc1ccccc1Cl)c(=O)n2C,/,/,/,/,6,/
COc1ccc(Br)cc1/C=C/c1ccc2cccc(O)c2n1,4.5µM*,?,21µM*,60,-5,?
O=C(CC1CCN(C(=O)c2ccc3nc(-c4ccccc4)oc3c2)CC1)NCCN1CCCCC1,/,/,/,/,4,/
Cc1ccc(Cl)cc1NC(=O)COC(=O)c1nn(C)c(=O)c2ccccc12,/,/,/,/,0,/
CCc1ccccc1-n1nnc(-c2nsc(NC(=O)c3ccc(C)c(C)c3)n2)c1C,/,?,18µM*,/,-20,/
Cc1cccn2c(=O)c(C(=O)NC3CCCCC3C)c(O)nc12 (configuration not stated),/,?,15µM*,31,7,/
O=C(Nc1c(C(=O)N2CCN(c3ccccc3F)CC2)oc2ccccc12)c1c(F)cccc1F,/,/,/,/,7,/
CC(C)C(=O)NC(=S)Nc1ccccn1,13µM*,-3%,-2%,-7,1,?
COc1ccccc1OCC(=O)NNC(=O)C1CCN(c2ncnc3sc(C)c(C)c23)CC1,/,?,13µM*,-7,-4,/
Cc1nnc(NC(=O)CSc2nc3[nH]ncc3c(=O)[nH]2)s1,-20%,?,15µM*,21,-3,-8%
CCc1nc2c(OCc3ccccc3C)cccn2c1N(C)C(=O)CC(C)C,/,21µM*,18µM*,1,1,/
CCOC(=O)C1CCN(Cc2nc3ccc(Cl)cc3n2CCO)CC1,-8%,21µM*,?,-25,-14,2%
CN(C)c1ccc(CN(CC2CCCO2)C(=O)c2cc3ccccc3o2)cc1 (configuration not stated),/,18µM*,?,-23,-3,/
COc1ccc(-n2c(=O)c3ccc(C(=O)NCc4ccc(C)cc4)cc3n(CC(=O)Nc3ccc(C)cc3)c2=O)cc1,/,?,21µM*,/,-12,/
COc1ccc(CNc2ccc3cc(S(=O)(=O)N4CCCCC4)ccc3n2)cc1,/,?,18µM*,/,1,/
O=C1C=C(c2c(O)ccc3ccccc23)c2ccccc2C1=O,/,1.2µM*,1.2µM*,-117*,45,/
Oc1cccc(-c2nc3c4c(ncn3n2)-c2ccccc2CC42CCCC2)c1,?,18µM*,18µM*,?,-4,25µM*
CCCCNC(=O)Cc1c(C)nc2nc(N)nn2c1C,/,/,/,/,1,/
CCn1cc(/C=N/NC(=O)c2cc3c(ccc4ccccc43)o2)c2ccccc21,7.1µM*,?,?,?,-14,?
COc1cc(-c2c(-c3ccsc3)sc3ccccc23)cc(OC)c1OC,/,1%,5%,13,1,/
